A selection: hits, their analogues and other compounds. The true share with any hit is near 14%.
LmPK inh: inhibitors of Leishmania mexicana pyruvate kinase | Q27686 | purified LmPK, Kinase-Glo ATP luminescence, 1 h | Potency, µM (doses to about 57.5 µM), for the others: at the highest dose activity change, negative = inhibition, hits mostly inhibitors | 0.37% of 290,000 active | AID 1721; further: potency means the concentration at half of the fitted maximal effect; on the % scale 0 is the no-effect control and ±100 the full control effect
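Screened at intermediate enzyme activity to detect both inhibitors and activators: LmPK at 0.1 nM, with a 0.5 nM enzyme column as activation reference. PEP 0.5 mM, ADP 0.1 mM; ATP detected by luminescence after 1 h.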
Cycloheximide cs: counter-screen hit for Shiga toxin inhibitors, cycloheximide | AID 2314 | max response, % | 12% of 300,000 active | cell reporter, cycloheximide protein synthesis inhibition counterscreen; in the data active means max response mostly above about 13%, no sharp cut-off; inactive means mostly below about 14%; further: read at 38.3 µM for the half of the compounds with a filed dose; 0% is about no effect
NS1 function inh: influenza NS1 inhibition; Potency, µM (series often up to 46.1 µM), for the others: at the highest dose activity, positive = more growth; 0.4% of 270,000 active; AID 2326; calls by dose curve; further: potency means the concentration at half of the fitted maximal effect; actives are rising curves; nearly all actives have a fitted effect of over 50% in size
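S. cerevisiae expressing influenza A NS1, grown in glucose, washed, then diluted 1:100 into pH 6.0 -URA galactose medium with 23 nl compound. Growth recovery read as OD600; NS1-free strain serves as control.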
Shiga toxin inh: inhibitors of Shiga toxin in Vero cells; Vero cells, Shiga toxin protein synthesis inhibition reporter; inhibition, % at 38.7 µM; 9.2% of 290,000 active; AID 2315; in the data active means inhibition mostly above about 28%, no sharp cut-off; inactive means mostly below about 43%; further: 0% is about no effect
FBPA Giardia inh: Giardia lamblia aldolase inhibition; A8B2U2; purified Giardia FBPA; Potency, µM (series often up to 59.6 µM), for the others: top-dose activity, negative = inhibition, hits mostly inhibitors; 0.71% of 290,000 active; AID 2451; further: potency means the concentration at half of the fitted maximal effect; on the % scale 0 is the no-effect control and ±100 the full control effect; nearly all actives have a fitted effect of over 55% in size
Target sequence (A8B2U2 whole entry, looked up): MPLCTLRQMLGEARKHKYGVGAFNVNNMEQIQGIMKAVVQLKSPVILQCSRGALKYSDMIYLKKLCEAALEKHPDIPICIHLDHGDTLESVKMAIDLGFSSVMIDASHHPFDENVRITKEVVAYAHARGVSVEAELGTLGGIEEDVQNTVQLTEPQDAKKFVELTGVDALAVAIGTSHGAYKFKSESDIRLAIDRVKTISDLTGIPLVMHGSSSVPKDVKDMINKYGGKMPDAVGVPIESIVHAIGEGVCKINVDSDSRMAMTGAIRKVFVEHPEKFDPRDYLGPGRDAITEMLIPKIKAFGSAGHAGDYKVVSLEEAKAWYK
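40 nM FBPA preincubated 10 min at RT with compound (up to 57.5 uM final), then substrate plus GAPDH/TPI/NAD/arsenate coupling and diaphorase/resazurin added. Fluorescence read after 20 min at RT, 525/598 nm.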
An asterisk follows results filed as active; u = inconclusive; x = no result shown; + = active, no number; [ ] = another dose, or the depositor's remark. Unless noted, the call rests on the fitted dose curve; in most records, active means well fitted curve in the direction sought with a large enough effect; inconclusive means small, poorly fitted or top-dose-only effect, or another doubt; inactive means no such curve, though single readings can be large; an effect the other way counts as inactive or inconclusive.

SMILES | LmPK inh | Cycloheximide cs | NS1 function inh | Shiga toxin inh | FBPA Giardia inh
O=C(NC1CCCCCC1)c1cccs1 | -5.4% | 37.6* | -43.9% | 67.8* | -4.7%
COc1ccc(C2Nc3ccccc3C(=O)N2c2ccccc2)cc1CSc1ccccn1 (stereo not given) | 0.1% | 7.9 | 7.2% | 1.9 | 10.3%
Cc1ccc(NC(=O)N2CCCC2)cc1Cl | -9.7% | 38.4* | x | 83.7* | 5.3%
O=C(Nc1cccc([N+](=O)[O-])c1)N1CCCc2ccccc21 | 0.3% | 48.3* | -9.8% | 74.4* | -6.5%
CCN(CC)CCCN=C(C)C1=C(O)c2ccccc2C1=O | 0.8% | 2.5 | -14.8% | 17.4 | -0.3%
CCCCCC(O)/C=C/C=O (stereo not given) | x | x | x | x | -0.4%
FC(F)(F)c1ccccc1N/N=C/c1cccnc1 | 0.8% | 22.5 | -48.8% | 27.0 | 5.4%
Cc1noc(C)c1COC(=O)CCCc1nc2ccccc2s1 | 4.3% | -2.7 | -10.3% | -7.7 | -0.9%
Cc1ccc(CNC(=O)C2COc3ccccc3O2)cc1 (stereo not given) | 2.6% | 26.0* | -2.0% | 35.3 | -0.6%
Fc1ccc(/C=N/NC(=S)Nc2cccnc2)cc1F | -0.6% | 5.5 | x | -0.9 | -6.2%
O=C(NCCc1ccccc1)c1ccc(Cl)c(S(=O)(=O)N2CCOCC2)c1 | -3.0% | 24.2* | 12.5% | 30.7 | 6.9%
CCCCCCCc1cc2c(cn1)=C(OC)C(C)(OC(C)=O)C(=O)C=2Cl (stereo not given) | x | x | x | x | -6.5%
C/C(=N\NC(=S)Nc1ccccc1)c1c(O)n(C)c(=O)n(C)c1=O | -0.1% | 42.3* | 9.8% | + | -6.6%
O=C(Nc1cccnc1)C1=NN(C2CCS(=O)(=O)C2)C(=O)CC1 (stereo not given) | 4.9% | -2.1 | x | 17.2 | 3.2%
O=C(CSc1ccccn1)Nc1cccc([N+](=O)[O-])c1 | -3.6% | 32.3* | x | 34.2* | -5.5%
CCOC(=O)c1csc(NC(=O)C(C)(C)C)n1 | -1.1% | -0.5 | 2.0% | 34.6 | -0.8%
CCCCCCC/C=C/C1=CC2(C)CC1(C)C(CCCCCCC)CC2=O (stereo not given) | x | x | x | x | 1.6%[12.9 µM]
CCOC(=O)C1(Cc2ccc(OC)cc2)CCN(C(=O)CCn2cccn2)CC1 | -1.3% | 30.2* | -3.3% | 88.4 | 3.9%
O=C(Cn1nnc2ccccc21)C1CC1 | -5.3% | -1.5 | -7.2% | -8.2 | -1.8%
COc1cccc(CNC(=O)CN(C)S(=O)(=O)c2ccc(Br)s2)c1 | -4.8% | 22.4* | -2.4% | 76.0* | -1.3%
C#C[C@@]1(O)CC[C@@H]2[C@@H]3CCC4=C(CCC(=O)C4)[C@H]3CC[C@]21C | x | x | x | x | 1.5%[21.7 µM]
CCc1cc(-c2n[nH]c(=S)n2Cc2ccccc2)cs1 | 10µM* | -2.4 | -32.8% | -18.2 | 9.2%
COc1ccc(NC(=O)CSc2cn[nH]n2)cc1OC | 6.9% | -2.9 | 15.7% | -17.0 | -5.1%
C=CCn1c(=S)[nH]c2nc3c(cc2c1=O)CCCC3 | -10.3% | 29.2* | -5.7% | 28.9* | -0.4%
Oc1ccccc1/C=N/NC(=S)NC1CC2CC1C1C=CCC21 (stereo not given) | -4.2% | 53.2* | 3.7% | 48.8* | 5.3%
SMILES | LmPK inh | Cycloheximide cs | NS1 function inh | Shiga toxin inh | FBPA Giardia inh
CCC1=NN(C(=O)c2ccc(Br)cc2)C(O)(c2ccc(C)cc2)C1 (stereo not given) | 0.1% | 32.8* | -42.9% | 31.9* | 10.1%
O=C(Nc1sc2c(c1C(=O)O)CCCCC2)c1ccco1 | -23.8% | 32.6* | -164.8% | 83.1 | -0.2%
O=C(c1ccco1)N1CCN(C(=S)Nc2ccccc2C(F)(F)F)CC1 | -1.2% | -1.7 | -0.1% | -6.5 | x
COCCCC1CCN(C(=O)C2CCC(=O)N(CC3CCCCC3)C2)CC1 (stereo not given) | -2.2% | -3.0 | -6.0% | 2.5 | x
c1coc(-c2nnc(-c3cccs3)o2)c1 | -15.5% | 49.3* | -15.4% | 81.3* | 9.3%
COc1cccc([C@@H]2Oc3ccc(Br)cc3C[C@H]2OC(=O)NS(=O)(=O)c2ccc(C)cc2)c1 | x | x | x | x | -0.6%
COc1ccc(NC(=O)n2nc(OC(=O)c3cccs3)cc2N)cc1 | -15.3% | 33.4* | -4.8% | 50.6* | -7.2%
Fc1ccccc1/C=C/c1ccc2ccccc2n1 | 12.6µM* | 50.7 | -14.8% | 72.0* | -6.7%
C=CN1CCCC1=O | x | -2.3 | x | -10.2 | 6.5%
O=C(c1cnn(C(=O)COc2ccccc2F)c1)c1cc(F)ccc1O | -0.8% | -2.4 | -3.7% | 24.9 | 0.5%
